“And” between values parts separate entries of the source, which are not always exact repeats. Identical values can stand only once. Inconclusive results are not listed. Where a call stands in place of a potency, no number is given. The source made the active and inactive calls. Calls follow the shape of the dose curve; as a rule, active = well fitted curve in the direction sought with a large enough effect; inconclusive = small, poorly fitted or top-dose-only effect, or another doubt; inactive = no such curve, though single readings can be large; an effect the other way counts as inactive or inconclusive. Peptide text beside a SMILES is read from it.
Assay: Primary qHTS for inhibitors of nuclear receptor binding SET domain protein 2 (NSD2) in an isogenic RCH-ACV NSD2 p.E1099K mutant (9B) (AID 1645876)
Settings: RCH-ACV NSD2 E1099K (9B) viability, CellTiter-Glo, 72 h; series mostly up to 44.9 µM
In the case of COCCCOc1ccnc(CS(=O)c2nc3ccccc3[nH]2)c1C (configuration not stated), the Potency is reported as “inactive”. In the case of CCCCc1ccc2nc(NC(=O)OC)[nH]c2c1, the Potency is reported as 53.1 nM (active) and 166 nM (active). In the case of O=C1CCc2ccc(OCCCCN3CCN(c4cccc(Cl)c4Cl)CC3)cc2N1, the Potency is reported as “inactive”. In the case of CCC1=C(C)CN(C(=O)NCCc2ccc(S(=O)(=O)NC(=O)NC3CCC(C)CC3)cc2)C1=O (configuration not stated), the Potency is reported as “inactive”. In the case of CS(=O)(=O)OCCCCOS(C)(=O)=O, the Potency is reported as “inactive”. With CCC(C)(Oc1ccc(C2(c3ccc(OC(C)(CC)C(=O)O)cc3)CCCCC2)cc1)C(=O)O (configuration not stated) the Potency was “inactive”. In the case of Nc1ccc(S(N)(=O)=O)cc1, the Potency is reported as “inactive”. With Cc1cc2cc3c(C)cc(=O)oc3c(C)c2o1 the Potency was “inactive”. In the case of Clc1ccc(C(Cn2ccnc2)OCc2ccsc2Cl)c(Cl)c1 (configuration not stated), the Potency is reported as 18.6 µM (active). For COc1cc2c(N3CCN(C(=O)Nc4ccc(OC(C)C)cc4)CC3)ncnc2cc1OCCCN1CCCCC1, the Potency was 18.8 µM (active) and 25.8 µM (active) and 16.6 µM (active). With Nc1cccc2c1CN(C1CCC(=O)NC1=O)C2=O (configuration not stated) the Potency was “inactive”. For CC(=O)O[C@H]1C(=O)[C@@]2(C)C([C@H](OC(=O)c3ccccc3)[C@]3(O)C[C@H](OC(=O)[C@H](O)[C@@H](NC(=O)c4ccccc4)c4ccccc4)C(C)=C1C3(C)C)[C@]1(OC(C)=O)CO[C@@H]1C[C@@H]2O (some centres not stated), the Potency was 4.5 nM (active) and 5.9 nM (active). With COC(=O)[C@H](Cc1ccccc1)NC(=O)[C@@H](N)CC(=O)O (H-Asp-Phe-OMe) the Potency was “inactive”. With CCCOc1ccc2nc(NC(=O)OC)[nH]c2c1 the Potency was 411 nM (active) and 417 nM (active). In the case of NS(=O)(=O)c1cc(C(=O)O)c(NCc2ccco2)cc1Cl, the Potency is reported as “inactive”. With Cc1ncc([N+](=O)[O-])n1CC(C)O (configuration not stated) the Potency was “inactive”. With COc1cc2nc(N3CCN(C(=O)C4CCCO4)CC3)nc(N)c2cc1OC (configuration not stated) the Potency was 11.9 µM (active). In the case of CN1C(C(=O)Nc2ccccn2)=C(O)c2sccc2S1(=O)=O, the Potency is reported as “inactive”. With CCCCCCCCCCCCCCCCCCCCCCO the Potency was “inactive”.

Assay: Primary qHTS for inhibitors of nuclear receptor binding SET domain protein 2 (NSD2) in an RCH-ACV wild type WT cells (2C) (AID 1645877)
Settings: RCH-ACV (leukaemia line) NSD2 WT (2C) viability, CellTiter-Glo, 72 h; series mostly up to 44.9 µM
In the case of Clc1ccc(C(Cn2ccnc2)OCc2ccc(Sc3ccccc3)cc2)c(Cl)c1 (configuration not stated), the Potency is reported as 16.6 µM (active). In the case of CC(C)c1ccc2oc3nc(N)c(C(=O)O)cc3c(=O)c2c1, the Potency is reported as “inactive”. With O=C(O)c1cn(-c2ccc(F)cc2)c2cc(N3CCNCC3)c(F)cc2c1=O the Potency was “inactive”. In the case of CC1Cc2ccccc2N1NC(=O)c1ccc(Cl)c(S(N)(=O)=O)c1 (configuration not stated), the Potency is reported as “inactive”. For O=C(O)c1cc(=O)c2c(OCC(O)COc3cccc4oc(C(=O)O)cc(=O)c34)cccc2o1, the Potency was “inactive”. In the case of COCCCN1CCC(NC(=O)c2cc(Cl)c(N)c3c2OCC3)CC1, the Potency is reported as “inactive”. In the case of CC1=C(C)C(=O)C(C(CCCCCC(=O)O)c2ccccc2)=C(C)C1=O (configuration not stated), the Potency is reported as “inactive”. With CC(S)C(=O)NCC(=O)O (configuration not stated) the Potency was “inactive”. For O=C(NC(Cc1cc(=O)[nH]c2ccccc12)C(=O)O)c1ccc(Cl)cc1 (configuration not stated), the Potency was “inactive”. In the case of C[Se]CCC(N)C(=O)O (configuration not stated), the Potency is reported as “inactive”. With O=C(O)CCNC(=O)c1ccc(N=Nc2ccc(O)c(C(=O)O)c2)cc1 the Potency was “inactive”. With CC[C@]1(O)C[C@H]2CN(CCc3c([nH]c4ccccc34)[C@@](C(=O)OC)(c3cc4c(cc3OC)N(C=O)[C@H]3[C@@](O)(C(=O)OC)[C@H](OC(C)=O)[C@]5(CC)C=CCN6CC[C@]43[C@@H]65)C2)C1 the Potency was 6.7 nM (active) and 29.5 nM (active). With COCCCOc1ccnc(CS(=O)c2nc3ccccc3[nH]2)c1C (configuration not stated) the Potency was “inactive”. In the case of CCCCc1ccc2nc(NC(=O)OC)[nH]c2c1, the Potency is reported as 47.3 nM (active) and 118 nM (active). With CS(=O)(=O)OCCCCOS(C)(=O)=O the Potency was “inactive”. For CCC(C)(Oc1ccc(C2(c3ccc(OC(C)(CC)C(=O)O)cc3)CCCCC2)cc1)C(=O)O (configuration not stated), the Potency was “inactive”. With Nc1ccc(S(N)(=O)=O)cc1 the Potency was “inactive”. In the case of Cc1cc2cc3c(C)cc(=O)oc3c(C)c2o1, the Potency is reported as “inactive”. In the case of Clc1ccc(C(Cn2ccnc2)OCc2ccsc2Cl)c(Cl)c1 (configuration not stated), the Potency is reported as 18.6 µM (active). With COc1cc2c(N3CCN(C(=O)Nc4ccc(OC(C)C)cc4)CC3)ncnc2cc1OCCCN1CCCCC1 the Potency was 13.3 µM (active) and 23 µM (active) and 16.6 µM (active). For Nc1cccc2c1CN(C1CCC(=O)NC1=O)C2=O (configuration not stated), the Potency was “inactive”. In the case of CC(=O)O[C@H]1C(=O)[C@@]2(C)C([C@H](OC(=O)c3ccccc3)[C@]3(O)C[C@H](OC(=O)[C@H](O)[C@@H](NC(=O)c4ccccc4)c4ccccc4)C(C)=C1C3(C)C)[C@]1(OC(C)=O)CO[C@@H]1C[C@@H]2O (some centres not stated), the Potency is reported as 5.1 nM (active) and 5.9 nM (active). With COC(=O)[C@H](Cc1ccccc1)NC(=O)[C@@H](N)CC(=O)O (H-Asp-Phe-OMe) the Potency was “inactive”. For CCCOc1ccc2nc(NC(=O)OC)[nH]c2c1, the Potency was 366 nM (active) and 263 nM (active). For NS(=O)(=O)c1cc(C(=O)O)c(NCc2ccco2)cc1Cl, the Potency was “inactive”. In the case of Cc1ncc([N+](=O)[O-])n1CC(C)O (configuration not stated), the Potency is reported as “inactive”. For CN1C(C(=O)Nc2ccccn2)=C(O)c2sccc2S1(=O)=O, the Potency was “inactive”. For CCCCCCCCCCCCCCCCCCCCCCO, the Potency was “inactive”.
Also: nearly all actives have a fitted effect of over 70% in size.
Potency is read from the fitted curve at half-maximal effect.
